A selection: hits, their analogues and other compounds. The true share with any hit is near 0.52%.
Sa growth 42C: inhibitors of Staphylococcus aureus growth at 42 °C; S. aureus RN4220 growth, OD600, 20 h; stronger effect = lower value; relative growth, % (test concentration not listed); 170,000 compounds, 0.53% hits; AID 720641;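 active = relative growth at most 50% at the other temperature and 20+ points below 30 °C, or under 10% at both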
Sa helicase inh: blocks Staphylococcus aureus DNA helicase | purified S. aureus helicase, fluorescence unwinding assay | inhibition, % (no concentration beside the values) | 120,000 compounds, 0.05% hits; in the data active = inhibition above about 25%, passing the limit was not always enough
A number is an active result; - = inactive; . = not tested or not shown; ! = not confirmed by another sample.

SMILES | Sa growth 42C | Sa helicase inh
Cc1ccccc1OC(=O)c1cc(-c2ccc3c(c2)OCCO3)on1 | - | .
CCn1c(O)c(N=NC(N)=S)c2ccccc21 | - | -
CN1C(=O)C2ON(c3ccccc3)C(c3ccccc3)C2C1=O (configuration not stated) | - | -
CCS(=O)(=O)c1ncc(Cl)c(C(=O)Nc2c(C(=O)Nc3cccc(C)c3)oc3ccccc23)n1 | - | .
CN(C)CCNC(=O)CN1N=C(c2ccccc2)CCC1=O | - | .
CC(C)(C)c1ccc(C(=O)NCC(c2cccs2)S(=O)(=O)c2ccc(F)cc2)cc1 (configuration not stated) | - | .
CN1c2ccccc2N(C)C1c1ccc(O)cc1 | -1.2 | -
Cc1ccc(CS(=O)(=O)c2ncc(Cl)c(C(=O)Nc3nnc(C(C)C)s3)n2)cc1 | 5.6 | .
Cc1ccc(NC(=O)CN(C)Cc2cc(=O)n3ccsc3n2)cc1 | - | -
Cc1cc(C)n(-c2ccc3ccccc3n2)n1 | - | -
C=CCN1C(=O)S/C(=C/c2ccc(OC)c(OCC)c2)C1=O | - | -
Cc1ccc(-n2c(SCc3nc(-c4ccc(Cl)cc4)no3)nnc2-c2ccncc2)cc1 | - | .
C=CCN(CC=C)Cn1[nH]c(-c2cccs2)nc1=S | 38 | -
COc1ccc(-c2nnn(CC(=O)N(c3ccccc3)C(C(=O)NC3CCCC3)c3ccco3)n2)cc1 (configuration not stated) | 47.5 | -
O=C1/C(=C/c2cccs2)CCCc2ccccc21 | - | -
Cc1cc(C)c2c(=O)n(CC(=O)Nc3ccc(Br)c(C)c3)sc2n1 | - | -
COc1ccc(-c2cc(C(=O)NCC3CCCO3)on2)cc1OC (configuration not stated) | - | -
Oc1cc2c(cc1C(c1ccc(C(F)(F)F)cc1)N1CCOCC1)OCO2 (configuration not stated) | - | .
CCOc1cccc(C(=O)Oc2cccc3ccc(C)nc23)c1 | - | -
O=C(Nc1ccccc1)Nc1ccccc1SCCS(=O)(=O)c1ccc(Cl)cc1 | - | .
CCc1oc2ccccc2c1C(=O)CCN1CCCCC1 | 41 | -
Cc1ccc2c(c1)c1c3n2CCN=C3CCC1 | - | -
COc1ccc(OC)c(CNC(=O)C2CCN(c3ncnc4c3nc3n4CCCCC3)CC2)c1 | - | .
Nn1c(=S)[nH]nc(Cc2ccco2)c1=O | - | -
CCC1OC(=O)[C@H](C)C(=O)[C@H](C)[C@@H](OC2O[C@H](C)C[C@H](N(C)C)[C@H]2O)[C@](C)(OC)C[C@@H](C)C(=O)[C@H](C)[C@H]2N(CCCCn3cnc(-c4cccnc4)c3)C(=O)OC12C (some centres not stated) | -1.0 | .
SMILES | Sa growth 42C | Sa helicase inh
Nc1ccccc1N1CCCC1 | 2.8 | -
CCc1nn(CCCC(=O)NCc2ccc(OC)c(OC)c2)c(=O)c2cc3occc3n12 | - | .
COc1ccc2c(ccc(/C=C3\Sc4ccccc4N3C)[n+]2C)c1 | 4.7 | -
COc1cc(Cc2cnc(N)nc2N)cc(OC)c1OC | -1.0 | .
CCCCCCCCCCCCCCCC(=O)O[C@@H]1[C@@H](O)[C@@H](O)[C@@H](C(NC(=O)[C@@H]2C[C@@H](CCC)CN2C)C(C)Cl)O[C@@H]1SC (some centres not stated) | - | .
CCOc1ccc(C2=NC(c3ccc(OC)cc3)=Nc3ccc(Cl)cc3N2)cc1 | - | .
Cc1ccc(S(=O)(=O)NCC2CCC(C(=O)NCc3ccc(F)cc3)CC2)cc1 (configuration not stated) | - | .
COc1c(I)cc(Cl)c2cccnc12 | - | .
Nc1cccnc1Nc1ccccc1 | 6.4 | -
O=C(/C=C(\O)c1ccc(Cl)cc1)C(F)(F)F | -0.1 | -
CN(Cc1coc(-c2ccccc2)n1)Cc1coc(-c2ccccc2)n1 | -1.3 | -
c1ccc2c(OCCCCCn3ccnc3)cccc2c1 | -0.5 | -
CN(C)c1ccc(C(=C2C=CC(=[N+](C)C)C=C2)c2ccc(N(C)C)cc2)cc1 | - | .
CC(=O)Nc1nc(CSc2nnc(-c3cccc(S(=O)(=O)N4CCCCC4)c3)o2)cs1 | - | -
O=C(CCN1CCOCC1)c1ccc(O)cc1 | - | .
NNc1c(F)c(F)nc(F)c1F | - | -
NC(=O)c1ccc(-c2cccc(C(F)(F)F)c2)o1 | - | -
CC1(C)CC(NC(=O)Cc2ccc(Cl)cc2)CC(C)(C)N1 | - | -
CCn1cc(C(=O)O)c(=O)c2cc(F)c(N(C)CCc3ccc(OC)c(OC)c3)cc21 | 0.0 | -
CN(C)c1ccc(C2=CC=CC(=C3C=CC(=[N+](C)C)C=C3)O2)cc1 | 2.5 | 74.0
COC(=O)c1ccc(C(c2cc3c(cc2O)OCO3)N2CCN(c3ccccc3)CC2)cc1 (configuration not stated) | -0.2 | -
Cc1ccc(Cl)cc1NC(=O)CC(O)(C(F)(F)F)C(F)(F)F | -0.8 | -
C/C=C\C1=C(C(=O)O)N2C(=O)C(NC(=O)C(N)c3ccc(O)cc3)C2SC1 (configuration not stated) | 1.2 | .
Cc1ccc(O)c(NC(=O)c2cccnc2Cl)c1 | - | -
O=C(Cc1ccccc1)Oc1cccc2cccnc12 | . | -
SMILES | Sa growth 42C | Sa helicase inh
CCn1cc(C(=O)O)c(=O)c2cc(F)c(F)cc21 | - | -
C=CCN(CC=C)S(=O)(=O)c1ccc(C(=O)Nc2nnc(-c3cc(C)ccc3C)o2)cc1 | 1.7 | -
Cc1[nH]nc(-c2ccc(O)c(C)c2O)c1Oc1ccccc1 | - | -
CCN1CCN(CCCNC(=O)c2cc3cc4ccc(Cl)cc4nc3o2)CC1 | - | -
Cc1oc2c(c1C(=O)NCCCN1CCOCC1)C(=O)c1ccccc1C2=O | 1.7 | -
Cc1[nH]n(-c2nc3ccccc3[nH]2)c(=O)c1C1OC(=O)c2ccccc21 (configuration not stated) | - | -
Cc1ccc(CN(C(=O)COc2ccc(Cl)c(C)c2)c2ccccn2)o1 | - | .
CSc1nnc(-c2ccc(C(C)(C)C)cc2)n1Cc1ccco1 | - | .
CCc1nnc(NC(=O)c2ccc(S(=O)(=O)N3CC(C)CC(C)C3)cc2)o1 (configuration not stated) | 9.0 | -
O=C(Cc1ccc(F)cc1)N1CCC(c2nc3c(nnn3Cc3ccc(F)cc3)c(=O)[nH]2)CC1 | - | .
C=C1c2cccc(O)c2C(O)=C2C(=O)C3(O)C(O)=C(C(N)=O)C(=O)C(N(C)C)C3C(O)C12 (configuration not stated) | 4.3 | -
CC(C)Cn1c(=S)[nH]c2scc(-c3cccs3)c2c1=O | 8.9 | -
COc1ccc(C(=O)n2ccc(-c3oc(C)nc3C)n2)cc1 | - | .
Oc1c(I)cc(Cl)c2cccnc12 | 1.3! | -
COc1cc(Cc2cc(OC)c(C)cc2OC)c(OC)cc1C | - | .
Cc1nc(-c2cccc(NC(=O)/C=C\C(=O)O)c2)cs1 | . | -
CCOc1ccc(CCNC(=O)Cn2sc3nc(C)cc(C)c3c2=O)cc1 | 6.2 | -
Cc1oc2c(c1C(=O)NCc1ccccc1)C(=O)c1ccccc1C2=O | - | -
CCOC(=O)Oc1cc2oc(=O)sc2cc1Cl | 4.9 | -
COc1ccc(C2OC(COc3ccccc3)CN(C(=O)c3ccccc3)O2)cc1OC (configuration not stated) | - | -
O=c1cc(-c2ccccc2)c2c(O)cc(O)cc2o1 | . | -
CC1(C)C2CC[C@@](C)(C2)C1NS(=O)(=O)c1ccc(-c2cc(C(F)(F)F)on2)s1 (some centres not stated) | - | .
COc1ncnc2nc[nH]c12 | - | -
O=C1c2ccccc2-c2nc3nonc3nc21 | - | -
